The text below walks through data of PubChem BioAssay (NCATS).

Assay [1] concerns the target Aldehyde dehydrogenase, mitochondrial (Homo sapiens) (UniProt P05091). As to the kind of experiment: qHTS for Inhibitors of the Aldehyde Dehydrogenase Family (ALDH2) Primary screen (AID 2061308). Also: nearly all actives have a fitted effect of over 55% in size.
Assay [2] concerns the target Retinaldehyde dehydrogenase 3 (Homo sapiens) (UniProt P47895). As to the kind of experiment: qHTS for Inhibitors of the Aldehyde Dehydrogenase Family (ALDH1A3) Primary screen (AID 2061315).

SMILES strings stand for the structures. Records with an inconclusive call do not appear. A call without a number means that no potency is given here. Calls of active or inactive are those of the source. Calls follow the shape of the dose curve; as a rule, active = well fitted curve in the direction sought with a large enough effect; inconclusive = small, poorly fitted or top-dose-only effect, or another doubt; inactive = no such curve, though single readings can be large; an effect the other way counts as inactive or inconclusive.

In the case of `COc1ccc2[nH]c(=O)c3c(c2c1)OC(C)(C)C=C3`, the Potency result in assay [1] and in assay [2] was “inactive” throughout.

Take `C[N+]1(CC2COC(c3ccccc3)(c3ccccc3)O2)CCCCC1` (stereo not drawn): the Potency entry in assay [1] and in assay [2] was “inactive” in each case.

In the case of `COc1cccc(S(=O)(=O)Nc2cnccc2C(=O)Nc2nc(-c3ccccc3)cs2)c1`, the Potency entry in assay [1] and in assay [2] was “inactive” each time.

In the case of `Cc1nc(C(C)N(C)c2ncnc3ccc(-c4ccc5c(c4)OCO5)cc23)cs1` (stereo not drawn), the Potency result in assay [1] and in assay [2] was “inactive” in each case.

On to `O=S(=O)(NC1CCN(S(=O)(=O)c2ccc3c(c2)OCCO3)CC1)c1c(F)cccc1F`, for which the Potency entry in assay [1] and in assay [2] was “inactive” in each case.

In the case of `Cc1cn([C@H]2C[C@H](N[S+](=O)([O-])c3ccc4c(c3)OCCO4)[C@@H](CO)O2)c(=O)[nH]c1=O`, the Potency result in assay [1] and in assay [2] was “inactive” in each case.

For `Cc1nc(NCc2ccccc2)c2nc(-c3ccccc3)n(C3CCN(Cc4ccccc4)C3)c2n1` (stereo not drawn), the Potency result in assay [1] and in assay [2] was “inactive” each time.

On to `CCCn1c(C)nc2c(NCCN(CC)CC)nc(C)nc21`, for which the Potency result in assay [1] and in assay [2] was “inactive” throughout.

For the molecule `Cc1cnc(NC(=O)c2ccc(-c3cccc([N+](=O)[O-])c3)o2)s1`, the Potency result in assay [1] and in assay [2] was “inactive” throughout.

Regarding `NC(=O)C1CCN(c2nc(-c3ccc4c(c3)OCCCO4)cs2)CC1`, the Potency entry in assay [1] and in assay [2] was “inactive” in each case.

`Cc1c(P(=S)(c2ccccc2)c2ccccc2)c2ccccc2n1CCCc1ccccc1`: the Potency entry in assay [1] and in assay [2] was “inactive” in each case.

Turning to `Cc1cc(NC(=O)Nc2nnc(-c3cccnc3)s2)ccc1Br`, the Potency entry in assay [1] and in assay [2] was “inactive” in each case.

With `C=CCSc1nnc(-c2cccc3ccccc23)o1`, the Potency result in assay [1] and in assay [2] was “inactive” in each case.

On to `O=C1CCCC2=C1C(c1ccccc1C(F)(F)F)N=C(Nc1nc3ccccc3o1)N2` (stereo not drawn), for which the Potency entry in assay [1] and in assay [2] was “inactive” each time.

Turning to `FC(F)(F)c1ccccc1-c1nc(NCc2ccc3c(c2)OCO3)c2ccccc2n1`, the Potency result in assay [1] and in assay [2] was “inactive” each time.

As for `O=C(Nc1nnc(-c2ccco2)o1)c1ccc(Cl)cc1`, the Potency result in assay [1] and in assay [2] was “inactive” throughout.

`Cc1cc(C)nc(NC(=S)N2CCN(c3ccc4nncn4c3)CC2)c1`: the Potency result in assay [1] and in assay [2] was “inactive” in each case.

On to `Cc1ccc(OCCn2c(CCNC(=O)c3ccc(C)cc3)nc3ccccc32)cc1`, for which the Potency entry in assay [1] and in assay [2] was “inactive” throughout.

Turning to `COc1ccccc1C1=Nn2c(COc3ccccc3)nnc2SC1`, the Potency result in assay [1] and in assay [2] was “inactive” each time.

On to `Cc1ccc(S(=O)(=O)Nc2cnccc2C(=O)Nc2ccncc2)cc1`, for which the Potency result in assay [1] and in assay [2] was “inactive” in each case.

With `Cc1ccc(NS(=O)(=O)c2cc3c(cc2F)NC(=O)CC3)cc1C`, the Potency entry in assay [1] and in assay [2] was “inactive” in each case.

With `Cc1ccc(OCCn2c(CCNC(=O)NC3CCCCC3)nc3ccccc32)cc1`, the Potency result in assay [1] and in assay [2] was “inactive” throughout.

In the case of `O=C(O)c1ccc(O)c2ncc(-c3n[nH]nc3-c3ccccc3)cc12`, the Potency result in assay [1] and in assay [2] was “inactive” throughout.

In the case of `COc1cc([C@H]2O[C@H](c3cc(OC)c4c(c3)OCO4)[C@H](C)[C@H]2C)cc(OC)c1OC`, the Potency entry in assay [1] and in assay [2] was “inactive” each time.

With `O=[S+]([O-])(Nc1ccccc1)c1ccc(NCc2cccc(Cl)c2F)cc1`, the Potency entry in assay [1] and in assay [2] was “inactive” in each case.

Consider `O=C1NC2=C(C(=O)CCC2)C(c2ccccc2Cl)N1` (stereo not drawn), for which the Potency result in assay [1] and in assay [2] was “inactive” in each case.

Regarding `O=C1CCCC2=C1C1(CCCC1)N=C(Nc1nc3cc(Br)ccc3o1)N2`, the Potency result in assay [1] and in assay [2] was “inactive” each time.

As for `C/C(=C\c1ccsc1)C1Nc2cccc3cccc(c23)N1`, the Potency result in assay [1] and in assay [2] was “inactive” throughout.

In the case of `CCCn1c(C)nc2c(NCCN3CCOCC3)nc(C)nc21`, the Potency result in assay [1] and in assay [2] was “inactive” throughout.

For the molecule `O=C(Nc1cccnc1)C1CCCCC1`, the Potency result in assay [1] and in assay [2] was “inactive” throughout.

`COc1ccc(-c2nc3ccccc3c(=O)n2Cc2ccccc2)cc1COc1ccc(NC(C)=O)cc1`: the Potency entry in assay [1] and in assay [2] was “inactive” throughout.

Turning to `FC(F)(F)c1ccccc1-c1nc(NCc2ccc(Cl)c(Cl)c2)c2ccccc2n1`, the Potency entry in assay [1] and in assay [2] was “inactive” each time.

For `Cc1ccc(N2CCC(CNc3nc(-c4ccccc4C(C)C)ncc3F)CC2)cn1`, the Potency entry in assay [1] and in assay [2] was “inactive” in each case.

As to `O=S(=O)(c1ccccc1)N1CCN(c2nccc(-c3cccs3)n2)CC1`, the Potency result in assay [1] and in assay [2] was “inactive” throughout.

For `Cn1nnnc1Sc1ncnc2scc(-c3cccc4ccccc34)c12`, the Potency result in assay [1] and in assay [2] was “inactive” each time.

As for `Cc1cc2c(s1)c1cnn(Cc3cccc(C)c3F)c(=O)c1n2C`, the Potency entry in assay [1] and in assay [2] was “inactive” throughout.

As to `O=C(NC1CCCc2c1cnn2-c1ccc(F)cc1F)C1CCCCN1` (stereo not drawn), the Potency result in assay [1] and in assay [2] was “inactive” each time.

On to `CCOC(=O)c1nn(-c2ccccc2)c(=O)c2c(N)scc12`, for which the Potency result in assay [1] and in assay [2] was “inactive” each time.

`COc1ccc(C(=O)Nc2nnc(-c3ccco3)o2)cc1`: the Potency entry in assay [1] and in assay [2] was “inactive” in each case.

With `O=C(NCc1ccc(Cl)c(Cl)c1)Nc1nnc(-c2ccncc2)s1`, the Potency result in assay [1] and in assay [2] was “inactive” in each case.

For `C#CCOc1ccc(-c2nnc3n2N=C(c2ccc(OC)c(OCC(C)=O)c2)CS3)cc1`, the Potency result in assay [1] and in assay [2] was “inactive” each time.

Take `NS(=O)(=O)c1ccc(Nc2nc(-c3ccccc3)cs2)cc1`: the Potency result in assay [1] and in assay [2] was “inactive” in each case.

In the case of `COC(=O)c1ccc(O)c2ncc(N(C)C)cc12`, the Potency result in assay [1] and in assay [2] was “inactive” throughout.

`Cc1nc(CN(C)c2ncnc3ccc(-c4ccc5c(c4)OCO5)cc23)cs1`: the Potency result in assay [1] and in assay [2] was “inactive” throughout.
